Source: PubChem BioAssay (National Center for Advancing Translational Sciences (NCATS))
Sfp inh: blocks B. subtilis Sfp PPTase activity; Q9F4F7; Potency, µM, for inactives: largest response in the series, negative = inhibition, actives largely listed as inhibitors; AID 1490; hit rate 3.5% among 310,000; Biochemical Sfp PPTase activity, qHTS;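 note: the enzyme is Sfp with the accession as filed and its product quenches rhodamine fluorescence; 0% = enzyme reaction without inhibitor and -100% = no enzyme wells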
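After 15 min at room temperature with compound, 15 nM Sfp received 5 uM rhodamine-CoA plus 12.5 uM BHQ-2-ybbR (50 mM Hepes pH 7.6, 10 mM MgCl2). Rate came from the fluorescence difference over 30 min, ex 525/em 598 nm.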
BAZ2B inh: inhibitors of human BAZ2B bromodomain. Q9UIF8. AlphaScreen BAZ2B-H3K14Ac peptide displacement. Potency, µM (titrated, usually from 114 µM), for the others: at the highest dose activity change, negative = inhibition, most hits filed as inhibitors. hit rate 4.4% among 360,000; note: % is set by controls: 0 for no effect and ±100 for the full control effect; nearly all actives have a fitted effect of over 60% in size
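BAZ2B (50 nM) with biotin-H3(5-23)K14Ac peptide (50 nM) in PBS pH 7.4, 0.01% Tween-20, preformed 30 min, then compound 30 min at room temperature; top concentration 110uM. AlphaScreen streptavidin donor/nickel chelate acceptor beads (10 ug/mL final), 20 min dark, signal read.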
L3MBTL1 block: inhibitors of human L3MBTL1; Q9Y468; AlphaScreen L3MBTL1–H3K9me1 peptide binding; Potency, µM (titrated, usually from 57.1 µM), for inactives: at the highest dose activity, negative = inhibition, hits mostly inhibitors; hit rate 0.66% among 230,000; note: % is set by controls: 0 for no effect and ±100 for the full control effect; nearly all actives have a fitted effect of over 60% in size
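Read-out is AlphaScreen signal from streptavidin donor and nickel chelate acceptor beads (10 ug/mL final each) bridging L3MBTL1 (50 nM) and biotinylated K9-monomethylated H3(1-15) peptide (75 nM), after 30 min compound exposure at room temperature.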
G9a block: blocks human histone lysine methyltransferase G9a; hit rate 8.8% among 350,000; G9a H3K9 monomethylation, AlphaScreen, 2 h; Q96KQ7; Potency, µM (titrated, usually from 102 µM), for inactives: top-dose activity, negative = inhibition, hits mostly inhibitors; note: % is set by controls: 0 for no effect and ±100 for the full control effect; nearly all actives have a fitted effect of over 75% in size
Target sequence (Q96KQ7 913-1193 limits assumed): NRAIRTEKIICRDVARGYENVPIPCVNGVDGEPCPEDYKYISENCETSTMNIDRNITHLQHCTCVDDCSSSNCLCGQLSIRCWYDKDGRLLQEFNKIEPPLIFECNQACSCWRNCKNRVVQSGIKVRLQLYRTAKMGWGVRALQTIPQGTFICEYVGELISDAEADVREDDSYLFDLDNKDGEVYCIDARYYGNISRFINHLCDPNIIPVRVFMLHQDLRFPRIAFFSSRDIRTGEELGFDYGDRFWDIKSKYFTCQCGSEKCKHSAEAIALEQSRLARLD
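AlphaScreen read-out: biotin-H3K9 peptide (500 nM) methylation by 20 nM enzyme with 20 uM SAM, 2 h at room temperature after 15 min compound preincubation; anti-monomethyl H3K9 antibody plus donor/acceptor beads, 10 min dark.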
HP1b binding inh: blocks HP1-beta chromodomain binding to methylated histone tails | Potency, µM (titrated, usually from 114 µM), for the others: at the highest dose activity change, negative = inhibition, hits mostly inhibitors | hit rate 0.56% among 390,000 | AID 540317 | AlphaScreen HP1-beta / biotin-H3K9me3 peptide binding | P83916; note: nearly all actives have a fitted effect of over 70% in size
Target sequence (P83916 whole entry, looked up): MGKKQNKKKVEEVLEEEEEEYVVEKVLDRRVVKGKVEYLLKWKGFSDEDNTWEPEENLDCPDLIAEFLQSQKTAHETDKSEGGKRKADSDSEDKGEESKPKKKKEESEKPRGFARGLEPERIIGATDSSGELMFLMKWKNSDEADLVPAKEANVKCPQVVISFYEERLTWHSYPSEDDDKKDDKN
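HP1-beta protein (50 nM final) preincubated 30 min at room temperature with biotinylated H3(1-18)K9me3 peptide (50 nM) in PBS pH 7.4, 0.01% Tween-20, then compound added for 30 min. AlphaScreen streptavidin donor/nickel chelate acceptor beads (10 ug/mL final), 30 min dark, luminescence read.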
JMJD2A Tudor inh: JMJD2A Tudor domain (human) inhibition. hit rate 4.4% among 390,000. AlphaScreen JMJD2A-Tudor / H3K4me3 peptide binding. AID 504339. O75164. Potency, µM (titrated, usually from 114 µM), without a hit: at the highest dose activity change, negative = inhibition, usual class: inhibitors; note: % is set by controls: 0 for no effect and ±100 for the full control effect; nearly all actives have a fitted effect of over 50% in size
* hit, by the source's call; ? = inconclusive; · = not tested or not shown; [ ] = remark or other dose. This is a sample that favours compounds with a hit; in the whole collection about 12% have one here. Calls come from the whole dose curve; as a rule, active = well fitted curve in the direction sought with a large enough effect; inconclusive = small, poorly fitted or top-dose-only effect, or another doubt; inactive = no such curve, though single readings can be large; an effect the other way counts as inactive or inconclusive. Potency is the fitted concentration of half-maximal effect.

SMILES	Sfp inh	BAZ2B inh	L3MBTL1 block	G9a block	HP1b binding inh	JMJD2A Tudor inh
C#CCOCCOCCOCCNc1nc(N2CCN(C(=O)[C@H]([C@@H](C)O)n3cc(CCCCN)nn3)CC2)nc(N2CCN(C(=O)[C@H](Cc3ccc(O)cc3)n3cc(CCO)nn3)CC2)n1	?	?	7.8%	50.1µM*	43.0%	?
CC1CCN(C2=C(NS(=O)(=O)c3ccc(Br)cc3)C(=O)c3ccccc3C2=O)CC1	0.0%	4.47µM*	·	8.91µM*	6.31µM*	8.91µM*
CCOC(=O)c1c(C)n(-c2ccccc2)c2ccc(OC(=O)c3ccc(OCC)c(OCC)c3)cc12	·	-11.5%	·	-14.4%[59 µM]	69.9%	-32.7%
Cc1ccc(S(=O)(=O)N2CCOCC2)cc1NC(=O)CSc1ccc(Cl)cc1	·	7.5%	3.4%	-3.7%[59 µM]	21.2%	-12.3%
O=C1OC(c2ccccc2)=N/C1=C\N1CCCCC1	2.5%	?	-14.5%	7.3%[59 µM]	-11.3%	?
CN(C)Cc1ccccc1-c1nc(NC2CCNCC2)c2ccccc2n1	15.4%	·	·	10.4%[0.501 µM]	·	·
CCc1cc(=O)oc2c(C)c(O)c(CN3CCCCC3)cc12	13.3%	8.9%	2.6%	20.1%	23.9%	79.4µM*
COc1ccc(NC(=S)Nc2cc(-c3ccccc3)[nH]n2)cc1Cl	?	?	-29.5%	?	?	56.2µM*
S=c1[nH]nc(CN2CCCC2)n1Cc1ccccc1	16.2%	-4.0%	?	50.1µM*	11.3%	3.55µM*
Cc1ccc(C)c(NC(=O)c2ccc(S(=O)(=O)N(C)CC3CCCO3)cc2)c1 (stereo unspecified)	·	·	·	·	-7.4%	-12.5%
CCOC(=O)C(C(C)C)C(N)Cc1ccc(F)cc1 (stereo unspecified)	6.1%	50.1µM*	·	-38.0%	4.3%	?
COc1cccc(NC(=O)C(=O)NCCC2CCCCN2S(=O)(=O)c2cccs2)c1 (stereo unspecified)	·	-28.7%	-3.2%	-21.3%	8.9%	-9.0%
Cc1ccc(/C=C/C(=O)Nc2sc3c(c2C#N)CCCC3)o1	39.8µM*	-12.2%	-14.9%	?	33.3%	-14.1%
COc1ccc(N(CC(=O)Nc2ccccc2OC)S(=O)(=O)c2ccc(NC(C)=O)cc2)cc1	-3.4%	-28.4%	-2.6%	6.4%	4.5%	-31.7%
O=C(NN=C1CCCCCCCCCCC1)c1cccnc1	-25.1%	-19.7%	-0.6%	-6.0%	49.5%	1.4%
O=C(CN1CCSCC1)N/N=C/c1ccccc1F	-30.0%	50.1µM*	·	0.9%[12.7 µM]	?	3.16µM*
CCCCC(=O)NC(=S)Nc1nnn(CCC)n1	14.1µM*	70.8µM*	14.1%	10µM*	-1.7%	3.55µM*
Cc1nnc(NC(=O)COc2ccc3c(C)cc(=O)oc3c2)s1	-27.4%	?	·	8.91µM*	6.0%	-21.9%
NC(=O)C1CCN(Cc2nc3cc(C(F)(F)F)ccc3c(=O)[nH]2)CC1	-19.1%	-24.4%	-1.4%	14.1µM*	26.2%	-10.2%
COc1ncc2ncc(=O)n(C[C@H]3CCCO3)c2n1	26.0%	·	·	-6.1%[0.501 µM]	·	·
N[C@H](Cc1ccccc1)C(=O)O	-14.9%	·	·	33.5%[59 µM]	·	·
CC1(C)CO[C@@H](CC(=O)O)CN1	21.5%	·	·	33.2%[59 µM]	·	·
CCc1ccc(NC(=O)CC2C(=O)N(c3ccc(Cl)cc3)C(=O)N2Cc2ccco2)cc1 (stereo unspecified)	·	-13.1%	·	?	-1.6%	-28.6%
O=C(/C=C/c1cccs1)NC(=S)NNC(=O)c1ccccc1O	37.0%	?	35.5µM*	10µM*	5.9%	79.4µM*
CCOc1cc(C(=S)N2CCOCC2)ccc1OC(=O)/C=C/c1ccc(OC)c(OC)c1	-21.7%	?	-14.0%	?	-11.5%	-16.6%
Cn1nc(C(=O)OCC(=O)c2ccc(Cl)cc2)c2ccccc2c1=O	·	·	8.3%	·	6.5%	-18.8%
